Drawing on PubChem BioAssay (EPA / NIEHS), this text covers outcome and AC50 for 3 compounds.

The source made the active and inactive calls. The calls were made as follows: active = hit-call score of the fitted dose curve at least 0.9, where 1 is the maximum; inactive = score below 0.9.

The nature of assay [1]: ATG_M_32_CIS: Attagene CIS-FACTORIAL HepG2 Assay for M32 Transcription Factor (Internal Marker) (AID 2282949).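 Also: background control marker of the multiplexed CIS panel rather than a real target.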 The conditions noted are these: HepG2 Attagene cis-factorial M32 reporter, mRNA; actives raise or lower the signal. The procedure, abridged: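 HepG2 cells transiently transfected with multiplexed cis-regulated reporter units, dosed 24 h. Reporter mRNA quantified by RT-PCR, 6-FAM labelling, HpaI digestion and capillary electrophoresis; bidirectional fit vs DMSO.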

The nature of assay [2]: ATG_M_06_CIS: Attagene CIS-FACTORIAL HepG2 Assay for M06 Transcription Factor (Internal Marker) (AID 2282950). The note with it: HepG2 Attagene CIS-FACTORIAL M06 internal marker reporter; actives raise or lower the signal. Put shortly: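 HepG2 cells transiently transfected with cis-regulated multiple reporter transcription units were exposed to chemical for 24 h; reporter mRNA was quantified by RT-PCR, 6-FAM primer labelling, HpaI digestion and capillary electrophoresis, fitted bidirectionally against DMSO.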

Assay [3] has as its target Hypoxia-inducible factor 1-alpha (Homo sapiens) (UniProt Q16665). Briefly: ATG_HIF1a_CIS: Attagene CIS-FACTORIAL HepG2 Assay for human Hypoxia Inducible Factor 1 (HIF1A) (AID 2282951). The conditions noted are these: HepG2 Attagene cis-factorial HIF1a reporter transcription; actives raise or lower the signal. The procedure, abridged:
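In this multiplexed cell assay, HepG2 cells bearing transfected cis reporters are dosed for 24 h and reporter mRNA is read by RT-PCR plus capillary electrophoresis; signal increases and decreases are both scored against DMSO.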

Assay [4] addresses Hepatocyte nuclear factor 6 (Homo sapiens) (UniProt Q9UBC0). Briefly: ATG_HNF6_CIS: Attagene CIS-FACTORIAL HepG2 Assay for human Hepatocyte Nuclear Factor 6 (HNF6) (AID 2282952). The conditions noted are these: HepG2 Attagene cis-factorial HNF6 reporter transcription; actives raise or lower the signal. Put shortly:
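HepG2 cells transiently transfected with cis-element-driven multiplexed reporter units measuring endogenous transcription factor activity. After 24 h exposure, reporter mRNA quantified by RT-PCR, FAM-labelled fragments and capillary electrophoresis; bidirectional fitting versus DMSO.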

Assay [5] concerns the target Heat shock factor protein 1 (Homo sapiens) (UniProt Q00613). Briefly: ATG_HSE_CIS: Attagene CIS-FACTORIAL HepG2 Assay for human Heat Shock Transcription Factor 1 (HSE) (AID 2282953). The note with it: HepG2 HSE cis-reporter, Attagene RNA transcription; actives raise or lower the signal. Put shortly:
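HepG2 cells transiently transfected with multiple reporter transcription units under cis-regulatory promoter control, measuring endogenous transcription factor activity. After 24 h chemical exposure, reporter mRNA quantified by RT-PCR, fluorescent labelling, HpaI digestion and capillary electrophoresis; bidirectional fit versus DMSO.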

Assay [6] can be described thus: ATG_MRE_CIS: Attagene CIS-FACTORIAL HepG2 Assay for human Metal Responsive Element (MRE) (AID 2282954). The note with it: HepG2 MRE cis-reporter transcription, Attagene multiplex; actives raise or lower the signal. Put shortly: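 Step one: transfect HepG2 with cis-regulated reporter units. Step two: dose 24 h. Step three: isolate RNA, RT-PCR, 6-FAM label, HpaI digest, capillary electrophoresis. Fit bidirectionally to DMSO.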

Assay [7] deals with Paired box protein Pax-6 (Homo sapiens) (UniProt P26367). Briefly: ATG_Pax6_CIS: Attagene CIS-FACTORIAL HepG2 Assay for human Paired Box 6 (PAX6) (AID 2282956). The note with it: HepG2 CIS-FACTORIAL PAX6 reporter transcription, RNA readout; actives raise or lower the signal. The procedure, abridged:
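HepG2 cells transiently transfected with multiplexed cis-promoter reporter units (endogenous TF activity) were dosed for 24 h. Reporter mRNA was quantified by RT-PCR, 6-FAM labeling, HpaI digestion and capillary electrophoresis; bidirectional fitting versus DMSO baseline.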

The nature of assay [8]: ATG_PXRE_CIS: Attagene CIS-FACTORIAL HepG2 Assay for human Pregnane X Receptor Element (PXRE) (AID 2282957). The note with it: HepG2 Attagene CIS-FACTORIAL PXRE reporter, mRNA; actives raise or lower the signal. Put shortly:
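HepG2 cells transiently transfected with cis-element-driven multiplexed reporter units; after 24 h chemical exposure, reporter mRNA measured by RT-PCR, 6-FAM labelling, HpaI digestion and capillary electrophoresis. Bidirectional fitting relative to DMSO.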

A short description of assay [9]: ATG_PPRE_CIS: Attagene CIS-FACTORIAL HepG2 Assay for human Peroxisome Proliferator-activated Response Element (PPRE) (AID 2282958). The conditions noted are these: HepG2 PPRE cis-element reporter, Attagene transcription factor profiling; actives raise or lower the signal. The procedure, abridged:
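Multiplexed reporter transcription units under cis-regulatory promoters were transfected into HepG2 cells to capture endogenous factor activity. A 24 h incubation preceded RNA isolation and fluorescent RT-PCR fragment analysis.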

Assay [10] in a line: ATG_RORE_CIS: Attagene CIS-FACTORIAL HepG2 Assay for human RAR-related Orphan Receptor Element (RORE) (AID 2282959). The conditions noted are these: HepG2 Attagene cis-factorial RORE reporter, mRNA; actives raise or lower the signal. The procedure, abridged:
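Fluorescence intensity of reporter-specific cDNA fragments, separated by capillary electrophoresis, gives the signal. Source: HepG2 liver cells transiently transfected with cis-element reporters and exposed 24 h; DMSO-normalized bidirectional fit.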

The nature of assay [11]: ATG_Sox_CIS: Attagene CIS-FACTORIAL HepG2 Assay for human SRY-box transcription factor (SOX) (AID 2282960). The conditions noted are these: HepG2 Attagene cis-factorial SOX reporter, mRNA; actives raise or lower the signal. Put shortly: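 After 24 h of chemical treatment, transfected HepG2 reporter cells are lysed for total RNA. Transcript levels come from RT-PCR with labelled primer extension and capillary electrophoresis, analysed bidirectionally versus DMSO.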

Assay [12] concerns the target Transcription factor Sp1 (Homo sapiens) (UniProt P08047). Briefly: ATG_Sp1_CIS: Attagene CIS-FACTORIAL HepG2 Assay for human Specificity Protein 1 (Sp1) (AID 2282961). The conditions noted are these: HepG2 Sp1 cis-reporter transcription, actives raise or lower the signal. Put shortly: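 Sp1-driven reporter mRNA, read as capillary electrophoresis fluorescence after RT-PCR, in transiently transfected HepG2 cells dosed for 24 h; signal change in either direction relative to DMSO.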

The nature of assay [13]: ATG_SREBP_CIS: Attagene CIS-FACTORIAL HepG2 Assay for human Sterol Regulatory Element Binding (SREBP) (AID 2282962). The note with it: HepG2 Attagene cis-factorial SREBP reporter, mRNA; actives raise or lower the signal. The procedure, abridged: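 HepG2 cells transiently transfected with multiplexed cis-element reporter units report endogenous transcription factor activity. After 24 h of chemical exposure, reporter mRNA was quantified by RT-PCR, 6-FAM labelling, HpaI digestion and capillary electrophoresis; bidirectional fits used DMSO as baseline.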

In assay [14] the target is Signal transducer and activator of transcription 3 (Homo sapiens) (UniProt P40763). Briefly: ATG_STAT3_CIS: Attagene CIS-FACTORIAL HepG2 Assay for human Signal Transducer and Activator of Transcription 3 (STAT3) (AID 2282963). The conditions noted are these: HepG2, Attagene cis-factorial STAT3 reporter transcription; actives raise or lower the signal. Put shortly: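 Transcript-level reporter assay. HepG2 transient MRTU transfection, 24 h exposure, fluorescence detection after RT-PCR and CE; DMSO baseline.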

Assay [15] is described as follows: ATG_TA_CIS: Attagene CIS-FACTORIAL HepG2 Assay for human TA Basal Promoter (AID 2282964). The note with it: HepG2 Attagene CIS-factorial TA basal promoter reporter; actives raise or lower the signal. Put shortly:
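HepG2 cells transiently transfected with multiplexed cis-promoter reporter units, dosed 24 h. Reporter mRNA measured by RT-PCR, 6-FAM labelling, HpaI digestion and capillary electrophoresis; bidirectional fit versus DMSO baseline, serving as background control.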

The nature of assay [16]: ATG_TCF_b_cat_CIS: Attagene CIS-FACTORIAL HepG2 Assay for human T-Cell-Factor with beta-catenin (TCF/b-cat) (AID 2282965). The note with it: HepG2 TCF/beta-catenin cis-reporter transcription, actives raise or lower the signal. Put shortly:
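Using capillary electrophoresis as the read-out, labelled reporter cDNA fragments from transiently transfected HepG2 were sized and quantified. Exposure lasted 24 hours; activity in either direction was referenced to DMSO.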

A short description of assay [17]: ATG_TAL_CIS: Attagene CIS-FACTORIAL HepG2 Assay for human TAL Basal Promoter (AID 2282966).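 Also: background control endpoint measuring basal TAL promoter reporter mRNA not a specific factor.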 The conditions noted are these: HepG2 Attagene cis-factorial TAL promoter reporter; actives raise or lower the signal. Put shortly:
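HepG2 cells transiently transfected with multiplexed cis-promoter reporter units, dosed 24 h. Reporter mRNA quantified by RT-PCR, 6-FAM labelling, HpaI digestion and capillary electrophoresis; TAL basal promoter serves as background control, fitted bidirectionally versus DMSO.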

Assay [18] is described as follows: ATG_TGFb_CIS: Attagene CIS-FACTORIAL HepG2 Assay for human Transforming Growth Factor (TGF) (AID 2282967). The note with it: HepG2 Attagene CIS TGFb reporter, mRNA transcription; actives raise or lower the signal. The procedure, abridged:
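HepG2 cells transiently transfected with cis-promoter-driven multiplexed reporter units; 24 h compound exposure. Reporter mRNA measured by RT-PCR, 6-FAM labeling, HpaI digestion and capillary electrophoresis; bidirectional fit versus DMSO baseline.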

A short description of assay [19]: ATG_VDRE_CIS: Attagene CIS-FACTORIAL HepG2 Assay for human Vitamin D Receptor Element (VDRE) (AID 2282968). The note with it: HepG2 VDRE cis-reporter transcription, actives raise or lower the signal. The procedure, abridged: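 RT-PCR/CE readout of reporter mRNA; HepG2, transient transfection, 24 h dosing; DMSO baseline; bidirectional analysis.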

Chain of Signal transducer and activator of transcription 3 (Homo sapiens) (P40763 whole entry, looked up): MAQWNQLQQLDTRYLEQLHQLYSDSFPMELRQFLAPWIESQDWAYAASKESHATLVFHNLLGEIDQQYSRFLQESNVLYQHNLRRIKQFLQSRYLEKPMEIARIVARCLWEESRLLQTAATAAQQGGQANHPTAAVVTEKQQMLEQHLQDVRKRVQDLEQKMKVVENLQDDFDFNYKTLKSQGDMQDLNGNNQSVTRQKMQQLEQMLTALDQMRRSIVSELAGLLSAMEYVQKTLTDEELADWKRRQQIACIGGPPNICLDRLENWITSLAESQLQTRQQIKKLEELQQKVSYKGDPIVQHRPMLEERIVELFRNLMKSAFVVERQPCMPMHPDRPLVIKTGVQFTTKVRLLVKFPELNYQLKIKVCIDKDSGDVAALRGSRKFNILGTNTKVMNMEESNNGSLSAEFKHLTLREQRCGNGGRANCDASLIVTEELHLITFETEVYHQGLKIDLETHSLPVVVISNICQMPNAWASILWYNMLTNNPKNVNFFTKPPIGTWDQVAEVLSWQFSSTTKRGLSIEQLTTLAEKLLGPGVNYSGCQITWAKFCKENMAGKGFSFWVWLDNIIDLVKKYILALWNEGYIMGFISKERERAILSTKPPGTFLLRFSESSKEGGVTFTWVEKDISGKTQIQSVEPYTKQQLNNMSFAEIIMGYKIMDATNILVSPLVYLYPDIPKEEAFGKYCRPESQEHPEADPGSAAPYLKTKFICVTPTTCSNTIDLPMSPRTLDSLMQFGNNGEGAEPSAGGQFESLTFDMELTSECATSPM
Chain of Heat shock factor protein 1 (Homo sapiens) (Q00613 whole entry, looked up): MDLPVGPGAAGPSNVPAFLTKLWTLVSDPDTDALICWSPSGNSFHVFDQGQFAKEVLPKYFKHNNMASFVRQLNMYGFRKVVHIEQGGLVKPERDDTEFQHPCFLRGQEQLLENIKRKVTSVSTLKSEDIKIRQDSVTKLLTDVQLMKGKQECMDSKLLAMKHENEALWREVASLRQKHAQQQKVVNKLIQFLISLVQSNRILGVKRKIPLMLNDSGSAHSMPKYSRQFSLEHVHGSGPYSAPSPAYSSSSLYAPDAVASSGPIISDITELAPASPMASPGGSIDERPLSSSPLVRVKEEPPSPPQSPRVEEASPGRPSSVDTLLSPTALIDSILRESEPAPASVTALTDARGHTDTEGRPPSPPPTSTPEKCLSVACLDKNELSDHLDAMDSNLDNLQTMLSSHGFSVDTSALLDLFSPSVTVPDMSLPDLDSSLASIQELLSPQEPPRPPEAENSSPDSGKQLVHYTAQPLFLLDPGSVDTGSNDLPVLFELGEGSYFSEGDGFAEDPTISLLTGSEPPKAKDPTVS
Chain of Transcription factor Sp1 (Homo sapiens) (P08047 whole entry, looked up): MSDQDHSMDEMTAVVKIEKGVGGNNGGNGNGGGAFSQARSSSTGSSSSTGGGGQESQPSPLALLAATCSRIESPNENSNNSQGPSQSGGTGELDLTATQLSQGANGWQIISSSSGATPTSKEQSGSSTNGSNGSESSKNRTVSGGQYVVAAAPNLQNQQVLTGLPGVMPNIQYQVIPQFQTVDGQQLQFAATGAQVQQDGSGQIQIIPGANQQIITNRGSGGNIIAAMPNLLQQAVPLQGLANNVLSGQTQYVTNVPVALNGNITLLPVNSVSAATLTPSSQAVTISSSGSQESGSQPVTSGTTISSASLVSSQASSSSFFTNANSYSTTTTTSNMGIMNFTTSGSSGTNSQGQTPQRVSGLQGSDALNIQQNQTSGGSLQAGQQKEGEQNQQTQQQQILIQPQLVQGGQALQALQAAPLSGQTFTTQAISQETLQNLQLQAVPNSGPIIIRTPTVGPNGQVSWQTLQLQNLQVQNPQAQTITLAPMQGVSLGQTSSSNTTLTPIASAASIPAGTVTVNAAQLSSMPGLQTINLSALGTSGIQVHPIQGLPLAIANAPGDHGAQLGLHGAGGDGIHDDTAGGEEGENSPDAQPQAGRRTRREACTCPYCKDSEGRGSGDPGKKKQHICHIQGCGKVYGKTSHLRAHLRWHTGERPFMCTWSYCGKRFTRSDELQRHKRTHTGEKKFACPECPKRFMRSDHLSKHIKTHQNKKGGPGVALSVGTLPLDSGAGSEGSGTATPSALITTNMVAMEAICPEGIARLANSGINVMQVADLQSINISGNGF
Chain of Paired box protein Pax-6 (Homo sapiens) (P26367 whole entry, looked up): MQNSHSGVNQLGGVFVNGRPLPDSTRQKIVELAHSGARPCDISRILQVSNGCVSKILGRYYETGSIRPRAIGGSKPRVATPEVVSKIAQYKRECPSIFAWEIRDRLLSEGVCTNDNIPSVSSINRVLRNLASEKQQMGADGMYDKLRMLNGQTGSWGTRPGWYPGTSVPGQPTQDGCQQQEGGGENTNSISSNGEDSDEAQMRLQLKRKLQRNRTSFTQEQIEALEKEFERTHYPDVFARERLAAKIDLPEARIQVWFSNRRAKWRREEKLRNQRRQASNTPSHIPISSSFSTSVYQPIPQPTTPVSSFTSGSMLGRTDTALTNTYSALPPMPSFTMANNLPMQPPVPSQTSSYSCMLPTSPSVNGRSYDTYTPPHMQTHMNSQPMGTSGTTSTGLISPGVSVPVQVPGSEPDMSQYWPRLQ
Chain of Hepatocyte nuclear factor 6 (Homo sapiens) (Q9UBC0 whole entry, looked up, the tested form may be a part): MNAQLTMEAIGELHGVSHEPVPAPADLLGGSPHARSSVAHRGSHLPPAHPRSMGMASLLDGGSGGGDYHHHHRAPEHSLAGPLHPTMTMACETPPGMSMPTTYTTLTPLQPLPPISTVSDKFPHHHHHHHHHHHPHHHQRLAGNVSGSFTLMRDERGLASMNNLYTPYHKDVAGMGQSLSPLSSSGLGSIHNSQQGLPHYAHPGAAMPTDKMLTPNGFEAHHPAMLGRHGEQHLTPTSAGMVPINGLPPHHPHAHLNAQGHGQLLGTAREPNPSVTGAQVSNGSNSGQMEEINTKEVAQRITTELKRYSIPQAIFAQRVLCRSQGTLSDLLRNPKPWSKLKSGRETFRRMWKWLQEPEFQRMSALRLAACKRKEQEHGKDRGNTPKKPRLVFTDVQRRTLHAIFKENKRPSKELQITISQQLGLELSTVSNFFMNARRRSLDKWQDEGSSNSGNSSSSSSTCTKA
Chain of Hypoxia-inducible factor 1-alpha (Homo sapiens) (Q16665 whole entry, looked up): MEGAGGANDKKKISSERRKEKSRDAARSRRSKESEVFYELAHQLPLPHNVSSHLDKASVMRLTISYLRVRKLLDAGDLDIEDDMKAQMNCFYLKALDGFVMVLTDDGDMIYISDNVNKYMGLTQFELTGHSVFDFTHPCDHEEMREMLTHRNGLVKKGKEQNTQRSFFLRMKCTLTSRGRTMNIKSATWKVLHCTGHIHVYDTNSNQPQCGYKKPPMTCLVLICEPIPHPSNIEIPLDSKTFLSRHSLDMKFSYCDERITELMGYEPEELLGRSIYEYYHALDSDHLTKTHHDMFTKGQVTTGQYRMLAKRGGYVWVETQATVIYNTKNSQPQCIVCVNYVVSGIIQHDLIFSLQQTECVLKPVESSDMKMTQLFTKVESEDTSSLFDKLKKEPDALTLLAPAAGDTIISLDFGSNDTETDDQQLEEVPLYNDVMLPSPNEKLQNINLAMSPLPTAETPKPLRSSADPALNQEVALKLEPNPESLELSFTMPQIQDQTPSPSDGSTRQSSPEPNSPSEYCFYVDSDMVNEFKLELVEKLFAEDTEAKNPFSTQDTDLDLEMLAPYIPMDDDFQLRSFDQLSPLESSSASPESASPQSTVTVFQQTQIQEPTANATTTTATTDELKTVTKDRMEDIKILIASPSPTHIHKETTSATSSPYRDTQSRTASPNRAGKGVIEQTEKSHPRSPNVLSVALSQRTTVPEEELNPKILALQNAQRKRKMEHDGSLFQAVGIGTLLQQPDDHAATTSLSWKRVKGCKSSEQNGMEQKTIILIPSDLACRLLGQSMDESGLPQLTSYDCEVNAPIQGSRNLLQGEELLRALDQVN

The AC50 is the midpoint of the concentration-response curve, whichever way the signal moves. As for `CCC[CH2][Sn]([Cl])([Cl])[CH2]CCC`, the compound was called inactive in assay [1], in assay [2], in assay [4], in assay [14], in [15] and in assay [17]. The call in assay [18] was inactive. Moreover, the AC50 in assay [3] is 1.24 µM (active); in assay [5], 0.818 µM (active); in assay [6], 1.24 µM (active); in [7], 1.46 µM (active); in assay [8] it was 0.865 µM (active); in assay [9], 0.0625 µM (active). Moreover, the AC50 was 0.584 µM (active) in assay [10]; 1.61 µM (active) in assay [11]; 0.966 µM (active) in [12]; 0.811 µM (active) in assay [13]; 1.82 µM (active) in assay [16]; 1.24 µM (active) in [19].
For the compound `[F][Sn]([c]1ccccc1)([c]1ccccc1)[c]1ccccc1`, the compound was called inactive in assay [1], in assay [2], in assay [4], in assay [13], in [16] and in assay [17]. Further, the result in assay [18] was inactive. Further, the AC50 in assay [3] was 0.327 µM (active); in [5], 0.324 µM (active); in assay [6] it was 0.339 µM (active); in assay [7], 0.346 µM (active); in [8], 0.466 µM (active); in [10], 0.0319 µM (active). The AC50 is 0.328 µM (active) in [11]; 0.303 µM (active) in [12]; 0.597 µM (active) in assay [14]; 0.58 µM (active) in assay [15]; 0.332 µM (active) in assay [19].
`Cc1ccc2nc3sc(=O)sc3nc2c1`: the compound was classed as inactive in [1], in [2], in assay [3], in assay [4], in [6] and in assay [9]. For the same compound, the call in [12], in [13], in [14], in assay [16], in [17] and in assay [18] was inactive. For the same compound, the AC50 is 12.3 µM (active) in assay [5]; 7.08 µM (active) in assay [7]; 6.36 µM (active) in assay [8]; 6.58 µM (active) in assay [11]; 43.9 µM (active) in [15]; 14.3 µM (active) in assay [19].
